Rows were chosen to be rich in hits. Some 2.1% of all compounds tested hit in one or more screens of this group.
D2 antag – antagonists of human D2 dopamine receptor | HEK293 TREx D2 cells, calcium flux, dopamine EC80 | inhibition, % at 10 µM | actives 2% (n = 340,000) | AID 485344; in the data active = inhibition above about 30%; inactive = below that, where a call was filed; note: 0% is about no effect
Target sequence (P14416 whole entry, looked up): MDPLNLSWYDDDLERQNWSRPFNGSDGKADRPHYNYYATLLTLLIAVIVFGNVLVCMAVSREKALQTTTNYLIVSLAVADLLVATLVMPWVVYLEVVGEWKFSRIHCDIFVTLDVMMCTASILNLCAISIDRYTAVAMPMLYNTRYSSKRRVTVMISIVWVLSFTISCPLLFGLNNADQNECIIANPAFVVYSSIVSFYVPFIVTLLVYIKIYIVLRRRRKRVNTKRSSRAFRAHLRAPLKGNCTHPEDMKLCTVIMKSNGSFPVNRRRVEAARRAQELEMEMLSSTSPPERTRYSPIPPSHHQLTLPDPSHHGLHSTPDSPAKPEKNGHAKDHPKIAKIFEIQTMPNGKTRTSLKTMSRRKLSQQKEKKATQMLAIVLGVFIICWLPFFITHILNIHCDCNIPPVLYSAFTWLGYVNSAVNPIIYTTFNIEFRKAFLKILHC
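Overnight-induced (tetracycline, 30 C) HEK293 T-REx cells carrying force-coupled D2 receive a no-wash calcium dye, then compound, then EC80 dopamine at 180 s; signals are read kinetically throughout.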
D2 PAM-1 – D2 dopamine receptor (human) potentiation; P14416; HEK293 T-REx D2, calcium flux, EC20 dopamine potentiation; potentiation, % at 10 µM; actives 0.34% (n = 340,000);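 active = potentiation over 3 SD above the plate norm, cut at about 30% in these data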; note: 0% is about no effect
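Cells plated with tetracycline inducer and held overnight at 30 C; calcium dye loaded 30–90 min at room temperature; baseline taken, compound added and read 180 s; EC20 dopamine then added and read 180 s.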
D2 ag-1 – D2 dopamine receptor (human) agonism. P14416. actives 0.53% (n = 340,000). activation, % at 2 µM. HEK293 T-REx D2 cells, calcium flux agonist mode. AID 485358;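 active = activation over 3 SD above normal in the single-dose calcium agonist read, cut at about 30% in these data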; note: 0% is about no effect
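Agonism scored from kinetic calcium signal (1 read/sec, 180 s) following compound pin transfer, after a 10 s baseline. Cells: HEK293 Trex line expressing inducible D2 receptor coupled to calcium, dye-loaded after overnight culture at 30 C.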
D2 ag-2 – agonists of human D2 dopamine receptor (beta-arrestin) | activation, % (test concentration not listed) | AID 624465 | DiscoveRx PathHunter D2 beta-arrestin, luminescence, 90 min; 100% = 57 uM dopamine signal | P14416 | actives 0.084% (n = 360,000); in the data active = activation above about 40%; inconclusive = between about 15% and that limit
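DiscoveRx PathHunter D2 beta-arrestin cells (2,100/well) attached overnight, then compound-stimulated 90 min at 37 C in HBSS/10 mM HEPES/0.1% Tween-20 buffer; beta-galactosidase complementation read by luminescence after 1 h at ambient temperature. Dopamine 57 uM final (EC100) as control.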
LDHA block – LDHA (human) enzyme inhibition. P00338. purified LDHA, NADH/diaphorase-resazurin fluorescence; active compounds read low. activity change, % (values are at about 110 or 230 µM). actives 0.15% (n = 480,000). AID 1347041; in the data active = activity change below about -30%; inconclusive = mostly about -25% to -30%;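 note: plate controls were DMSO wells for no effect and wells without enzyme for full effect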
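LDH5 2 nM; NADH 0.06 mM, pyruvate 0.2 mM; 200 mM Tris pH 7.4, EDTA, Tween-20; 5 min RT. Detection: diaphorase 0.133 mg/mL + resazurin 37 µM, fluorescence ex540/em590 at 0 and 20 min; normalized to enzyme-free and DMSO wells.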
D2 PAM-2 – potentiates the human D2 dopamine receptor allosterically | AID 624464 | P14416 | potentiation, % (test concentration not listed) | DiscoveRx D2 beta-arrestin cells, luminescence, 90 min; 100% = 57 uM dopamine signal | actives 0.23% (n = 360,000); in the data active = potentiation above about 50%; inconclusive = mostly about 30% to 49%
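D2 cells co-treated with compound plus 50 nM dopamine (EC20) for 90 min at 37 deg C to detect potentiation. Beta-arrestin recruitment was read as enzyme-fragment luminescence after 1 h at ambient temperature. Full response was set by 57 uM dopamine.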
D3 ag – activates human D3 dopamine receptor beta-arrestin recruitment; shares compounds with D2 ag-1; DiscoveRx D3 beta-arrestin cells, luminescence, 90 min; Potency, µM (doses to about 76.9 µM), for inactives: at the top dose activation, most hits filed as activators; actives 4% (n = 2,300);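 note: potency is the fitted concentration of half-maximal effect; 100% = dopamine control response; nearly all actives have a fitted effect of over 70% in size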
D2 ag-3 – counter-screen for D3 agonists: human D2 dopamine receptor agonism. shares compounds with D2 ag-1. DiscoveRx PathHunter D2 beta-arrestin, luminescence, 90 min; response scale: percent relative to full dopamine signal. Potency, µM (top dose mostly 76.9 µM), inactives show at the highest dose activation, usual class: activators. actives 5.9% (n = 2,300); note: potency is the fitted concentration of half-maximal effect; % of control where 0% means no effect; nearly all actives have a fitted effect of over 70% in size
* = called active by the depositor; u = inconclusive; x = no result shown. Unless noted, calls come from the whole dose curve; as a rule, active = well fitted activation curve with a large enough effect; inconclusive = small, poorly fitted or top-dose-only effect; inactive = flat fitted curve, though single readings scatter.

SMILES	D2 antag	D2 PAM-1	D2 ag-1	D2 ag-2	LDHA block	D2 PAM-2	D3 ag	D2 ag-3
O=C(CSCc1ccccc1Br)N/N=C/c1ccc2c(c1)OCO2	4.7	18.2	0.1	-0.9	0.8	6.5	x	x
Cc1cc(C(=O)NNc2ccc(F)cc2F)no1	8.5	-19.3	49.0*	5.8	-2.8	-6.0	-1.7%	-1.4%
CCNC(=S)NNC(=O)c1ccccc1OC(F)F	32.7*	-22.1	26.0	-0.5	1.2	-12.4	-22.7%	-4.4%
COc1ccccc1CNC(=O)COC(=O)CSc1ccc(C)c(C)c1	-4.6	-5.0	-0.4	-3.3	-2.5	-11.7	-7.0%	-4.9%
COc1ccc(CN2CCN(Cc3cc4ccccc4o3)CC2CCO)c(F)c1 (stereo not drawn)	12.8	2.9	10.1	-4.8	-12.1	-6.6	x	x
C=CCN(CC=C)CCOc1cc(C)ccc1[N+](=O)[O-]	-8.1	-28.5	20.7	-3.0	-20.6	-3.1	7.5%	5.9%
COC(=O)c1ccc(C(=O)N2CCCC(N3CCN(c4ccccc4)CC3)C2)nc1 (stereo not drawn)	9.6	-11.1	42.9*	-1.2	-0.3	-8.5	-1.3%	3.8%
COc1ccc2[nH]c3c(=O)n(/N=C/[C@H]4C(C)C=C(C)CC4C)c(=O)[nH]c3c2c1 (stereo partly drawn)	35.8*	-15.4	40.8*	2.7	-6.0	18.8	10.1%	3.7%
Cc1ccc(S(=O)(=O)N(C)C)cc1NC(=O)C1CCN(C(=O)Nc2ccccc2)CC1	73.3*	-28.8	0.7	0.2	-11.2	-29.6	-1.7%	-3.9%
Cc1ccc(S(=O)(=O)N2CCN(C(=O)c3c(-c4c(F)cccc4Cl)noc3C)CC2)cc1C	x	x	x	x	6.6	x	x	x
NC(=O)NNC(=S)Nc1ccccc1	x	x	x	x	1.8	x	x	x
O=C(CSCc1c[nH]c(=O)[nH]c1=O)OCC(=O)c1ccc(Br)cc1	x	x	x	-9.3	-12.9	-12.5	-14.9%	-7.0%
CC(C)(C)OC(=O)N1CCC(NC(=O)c2[nH]cnc2C(=O)Nc2ccc(Cl)cc2)CC1	1.4	5.7	1.1	-1.2	2.5	-16.0	-1.6%	-2.3%
CC(=NCCc1c(C)[nH]c2ccc(OC(F)(F)F)cc12)C1=C(O)CC(c2ccccc2)CC1=O (stereo not drawn)	14.0	-2.5	3.9	11.4	-6.1	2.4	-3.8%	1.0%
O=C1OC(N2CCN(c3ccccn3)CC2)c2ccccc21 (stereo not drawn)	33.8*	-22.8	55.2*	8.6	-4.9	-5.7	2.8%	25.7%
CCOC(=O)C(NCCCCl)c1ccccc1 (stereo not drawn)	21.9	-3.1	34.7*	-1.0	-6.4	-5.0	-6.2%	-4.3%
O=C(/C=C/c1ccco1)Nc1sc2c(c1C(=O)O)CCC2	-5.1	-3.7	-0.6	-1.9	-6.7	-7.9	x	x
CN(CC(=O)Nc1ccccc1Br)C(=O)c1ccc2c(=O)n3c(nc2c1)CCC3	24.1	-10.3	0.2	0.0	1.9	0.6	-1.9%	-7.2%
CCOc1ccc(S(=O)(=O)NCCC2=CCCCC2)c2ccccc12	16.8	-19.0	2.0	1.3	1.1	-10.0	-3.4%	3.6%
COc1ccc(C2CC(O)(c3ccccc3)Oc3cc(OC)cc(OC)c32)cc1 (stereo not drawn)	3.7	10.5	-0.2	5.4	2.0	1.5	19.5%	4.3%
CC(=O)CCc1ccc(OCC(O)CNCCOc2ccc(C)cc2)cc1 (stereo not drawn)	61.0*	-26.2	66.0*	5.9	-2.5	-7.4	u	u
Cc1cnc(C(=O)N2CCCC(N3CCN(c4cccc(C(F)(F)F)c4)CC3)C2)cn1 (stereo not drawn)	-3.8	-16.1	26.3	4.3	1.5	-7.4	-4.3%	8.6%
O=C(CN1CCN(c2ccccc2F)CC1)c1ccc2cc[nH]c2c1	29.1	-24.7	27.9	-4.0	2.5	-14.0	8.8%	11.8%
O=C(NCCN1CCN(c2ccccc2)CC1)C1CCN(S(=O)(=O)c2cccc3nsnc23)CC1	55.5*	x	28.5	u	0.6	-1.4	u	22.0%
